Source: PubChem BioAssay
Compounds with a hit are over-represented: about 3.9% of the library has one in this group of screens.
Tb PFK inh = qHTS Assay to Find Inhibitors of T. brucei phosphofructokinase | ATP-dependent 6-phosphofructokinase (Trypanosoma brucei brucei), O15648 | Potency, µM (doses to about 57.5 µM), without a hit: at the highest dose activity, negative = inhibition, hits mostly inhibitors | T. brucei PFK, ADP-Glo luminescence | hit rate 0.17% among 330,000;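 also: 0% = uninhibited 1x PFK enzyme wells and -100% = no-enzyme wells; nearly all actives have a fitted effect of over 60% in size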
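PFK 1.25 nM, F6P 0.5 mM, ATP 0.1 mM, 0.1 M TEA pH 8.0, 5 mM MgCl2, 0.01% Tween20, 0.1% BSA; 45 min RT. ADP-Glo readout. qHTS titration up to 57 uM; curves fitted, compounds curve-classed.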
PLK1 PBD block = qHTS for Inhibitors of PLK1-PDB (polo-like kinase 1 - polo-box domain): Primary Screen; Potency, µM, inactives show max response, negative = inhibition, hits mostly inhibitors; Serine/threonine-protein kinase PLK1 (Homo sapiens), P53350; hit rate 2.8% among 360,000; Plk1 PBD binding of FITC phosphopeptide, fluorescence polarization; AID 720504, 2013; also: series mostly up to about 57 µM; % is scaled to controls: 0 for no effect and ±100 for the full control effect; nearly all actives have a fitted effect of over 65% in size
VDR inhibitor = Inhibitors of the vitamin D receptor (VDR): qHTS | Potency, µM, without a hit: max response, negative = inhibition, actives largely listed as inhibitors | hit rate 0.93% among 400,000 | VDR-SRC2-3 peptide fluorescence polarization, 2 h | Vitamin D3 receptor (Homo sapiens), P11473; also: % is scaled to controls: 0 for no effect and ±100 for the full control effect
Target sequence (P11473 whole entry, looked up): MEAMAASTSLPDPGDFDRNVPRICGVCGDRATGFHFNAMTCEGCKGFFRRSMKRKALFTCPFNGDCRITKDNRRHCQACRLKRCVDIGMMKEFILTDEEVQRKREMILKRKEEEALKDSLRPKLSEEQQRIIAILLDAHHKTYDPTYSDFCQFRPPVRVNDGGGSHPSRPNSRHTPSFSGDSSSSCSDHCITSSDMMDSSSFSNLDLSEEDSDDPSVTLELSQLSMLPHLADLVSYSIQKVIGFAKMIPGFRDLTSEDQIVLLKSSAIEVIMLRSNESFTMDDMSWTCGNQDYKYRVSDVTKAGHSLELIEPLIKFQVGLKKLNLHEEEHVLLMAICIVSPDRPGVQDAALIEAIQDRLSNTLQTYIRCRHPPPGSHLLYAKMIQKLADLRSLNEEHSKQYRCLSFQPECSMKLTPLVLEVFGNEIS
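The screen uses fluorescence polarization to detect compounds that interfere with recruitment of the SRC2-3 coactivator peptide to VDR; plates are read after 2 h at room temperature.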
BRCA1 expr act = qHTS Assay to Identify Small Molecule Activators of BRCA1 Expression; MCF7-BRCA1-FFLuc reporter, luminescence, 48 h; response scale: scaled: vehicle 0%, 10 µM genistein 100%; Potency, µM (top dose mostly 46.1 µM), without a hit: top-dose activation, hits mostly activators; hit rate 1.1% among 380,000; also: nearly all actives have a fitted effect of over 80% in size
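First, MCF7-BRCA1-FFLuc cells (2000/well) attach for 2 h; next, compounds are pin-added and incubated 48 h at 37 °C; finally, luciferase reagent is added and luminescence read after 15 min.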
TbPYK inh = qHTS of Trypanosoma Brucei Inhibitors: Confirmatory Assay for Cherry-picked Compounds; shares compounds with PLK1 PBD block; recombinant TbPYK, Kinase-Glo ATP luminescence; Potency, µM (series often up to 76.9 µM), inactives show top-dose activity change, negative = inhibition, actives largely listed as inhibitors; hit rate 67% among 890; also: % is scaled to controls: 0 for no effect and ±100 for the full control effect; nearly all actives have a fitted effect of over 70% in size
TbPYK ADP-Glo = qHTS of Trypanosoma Brucei Inhibitors: Orthogonal Assay for Cherry-picked Compounds; shares compounds with PLK1 PBD block; recombinant TbPYK, ADP-Glo luminescence, 60 min; Potency, µM (doses to about 76.9 µM), for inactives: top-dose activity change, negative = inhibition, most hits filed as inhibitors; hit rate 62% among 890; also: % is scaled to controls: 0 for no effect and ±100 for the full control effect; nearly all actives have a fitted effect of over 75% in size
Starred values were filed as active, the others as inactive; ? = inconclusive; . = no result shown. Calls follow the shape of the dose curve; as a rule, active = well fitted curve in the direction sought with a large enough effect; inconclusive = small, poorly fitted or top-dose-only effect, or another doubt; inactive = no such curve, though single readings can be large; an effect the other way counts as inactive or inconclusive. Potency is read from the fitted curve at half-maximal effect.

SMILES | Tb PFK inh | PLK1 PBD block | VDR inhibitor | BRCA1 expr act | TbPYK inh | TbPYK ADP-Glo
CC(=O)C1=C(C)NC(SCC(=O)c2ccc(F)cc2)=C(C#N)C1CC(C)C (centres undefined) | 5.9% | ? | -22.3% | 6.1% | 1.12µM* | 1.78µM*
COc1cc(N=c2ssnc2Cl)c(OC)cc1Cl | ? | 1.68µM* | 15.8µM* | -15.5% | 4.47µM* | 6.31µM*
CCOC(=O)c1cccc(NC(=O)COc2ccc3c(C)cc(=O)oc3c2)c1 | . | . | -12.2% | . | . | .
CCOC(=O)c1c(C)[nH]c(N=Nc2ccc(C)cc2)c1C | -2.7% | -5.4% | -0.1% | ? | . | .
C=CCN1C(=O)/C(=c2\sc3nc(=O)c(Cc4ccc(OC)c(OC)c4)nn3c2=O)c2ccccc21 | -1.0% | 10.6µM* | 39.8µM* | -29.2% | ? | 35.5µM*
Cc1ccc2c(c1)sc[n+]2Cc1ccccc1 | 8.1% | 2.99µM* | 25.1µM* | ? | -20.1% | ?
Cc1ccnc(NC(=S)N2CCN(c3cccc(C(F)(F)F)c3)CC2)c1 | -9.3% | -7.1% | -18.5% | -31.1% | 2.24µM* | 2.82µM*
Cc1ccc(S(=O)(=O)NN2C(=O)/C(=C/c3ccc(C(=O)O)cc3)SC2=S)cc1 | ? | -8.4% | ? | -17.8% | . | .
O=C(c1ccccc1)c1ccccc1N1C(=O)C=CC1=O | ? | 3.36µM* | 25.1µM* | -17.5% | 3.98µM* | 3.98µM*
Cc1ccc2c(c1)C(N1CCCC1=O)CC(c1ccco1)N2 (centres undefined) | ? | ? | -13.4% | ? | -11.1% | -5.8%
OCc1ccccc1-c1nc(NCc2ccccc2)nc2ccsc12 | . | ? | . | 16.8% | ? | ?
O=S(=O)(O)c1ccc2c(N=Nc3ccc(S(=O)(=O)O)c4ccccc34)c(O)c(S(=O)(=O)O)cc2c1 | . | . | -3.3% | -18.3% | . | .
CCCCN(C)S(=O)(=O)c1ccc(NC2=NS(=O)(=O)c3ccccc32)cc1 | . | . | -19.3% | . | . | .
COC(=O)c1ccc2c(=O)n(Cc3ccc(C(=O)NCCCN4CCC(C)CC4)cc3)c(=S)[nH]c2c1 | 7.2% | -11.4% | 0.0% | -17.3% | 17.8µM* | 15.8µM*
CC(C)(C)c1ccc(C(=O)N/C(=C\c2ccco2)C(=O)Nc2ccccc2C(=O)O)cc1 | -17.6% | -18.6% | -17.3% | 40.7% | ? | -25.7%
Cc1ccc(CN2CCN(C3CCN(C(=O)Nc4ccccc4C(F)(F)F)CC3)C(=O)C2=O)cc1 | . | . | 13.9% | . | . | .
CCCn1c(Nc2nc3ccccc3n2C)nc2ccccc21 | 3.8% | 0.4% | 2.4% | -119.4% | . | .
NC(=O)Cn1c(=O)n(Cc2ccco2)c(=O)c2c3c(sc21)CCCCC3 | ? | ? | 89.1µM* | -22.5% | ? | ?
C=CCn1c(SCC(N)=O)nc2ccccc2c1=O | . | . | -4.0% | 6.4% | . | .
COc1cccc(C2CC(=O)N3CN(c4cccc(Cl)c4C)CSC3=C2C#N)c1OC (centres undefined) | -7.3% | 26.7µM* | 22.4µM* | 17.0% | 17.8µM* | 6.31µM*
O=C1CCCN1CC(O)CS(=O)(=O)Cc1ccc(Cl)cc1 (centres undefined) | . | 7.7% | -2.1% | -11.5% | . | .
COc1ccccc1N1CSC2=C(C#N)C(c3ccc(SC)cc3)CC(=O)N2C1 (centres undefined) | -14.2% | 18.9µM* | 22.4µM* | -0.4% | 2.51µM* | 2.24µM*
COc1cccc(Cn2c(=O)c(-c3cc(F)cc(F)c3)nc3cnc(N4CCNCC4)nc32)c1 | . | . | 15.2% | . | . | .
Cc1sc2c(c1C)c(=O)n(Cc1ccccc1)c(=O)n2CC(=O)Nc1cccc(Cl)c1 | . | . | 1.0% | . | . | .
Cc1nc(NCC(=O)c2c[nH]c3ccccc23)sc1C | . | . | . | 8.7% | . | .
SMILES | Tb PFK inh | PLK1 PBD block | VDR inhibitor | BRCA1 expr act | TbPYK inh | TbPYK ADP-Glo
Cc1cccc(C)c1NC(=O)C1(C)CSCC(=O)N1CCCn1ccnc1 (centres undefined) | . | -11.1% | . | . | . | .
O=C(Cc1ccc2c(c1)CCCC2)Nc1ccc2ccccc2c1 | 0.1% | ? | -13.6% | -8.1% | . | .
CC(=O)C1=C(C)NC(SCC(N)=O)=C(C#N)C1CC(C)C (centres undefined) | 4.8% | -17.7% | 79.4µM* | -15.1% | 7.08µM* | 8.91µM*
N#C/C(=C\c1ccc(C(=O)O)cc1)c1ccccn1 | 0.3% | -7.4% | -8.5% | 0.0% | ? | 1.9%
CC(C)(NC(=O)c1ccccc1)c1nc2ccccc2s1 | ? | 11.9µM* | ? | -0.8% | 8.91µM* | 10µM*
Cc1ccsc1/C=N/Nc1nc(=O)[nH]nc1C | -29.8% | 1.2% | -7.7% | 80.7% | 17.8µM* | 8.2%
Cc1cccc(C(=O)NC2CCN(C(=S)NCc3ccco3)CC2)c1 | -0.7% | -15.4% | -15.6% | 1.9% | . | .
CCn1c(C(=O)N2CCCC(C(=O)NCCc3ccc(C)cc3)C2)cc2sccc21 (centres undefined) | -3.9% | 0.5% | -0.3% | -91.3% | 15.8µM* | 31.6µM*
Cc1ccc(CN2CCN(C(=O)/C=C/[C@H]3O[C@@H](n4cc(C)c(=O)[nH]c4=O)C[C@@H]3O)CC2)cc1 | . | 1.5% | . | 16.1% | . | .
CCOC(=O)c1cnc2ccc(OCC)cc2c1NCc1cccnc1 | -4.8% | -3.1% | 5.6% | -28.9% | -3.2% | -3.4%
CCCC(=O)NNc1cc(=O)c2c(=O)n(C)c(=O)n(C)c2[nH]1 | 0.7% | -2.2% | -4.7% | -21.7% | . | .
COc1cccc2c1Oc1ncccc1N(C(=O)CCC(=O)NCc1ccc(N(C)C)cc1)C2 | . | . | 2.9% | . | . | .
Cc1nn(C)c(Sc2ccccc2N)c1[N+](=O)[O-] | -20.0% | 13.4µM* | ? | -30.3% | 12.6µM* | 12.6µM*
COc1ccccc1CNC(=O)c1ccc(CS(=O)(=O)c2c(Cl)cccc2Cl)o1 | . | . | -14.8% | . | . | .
C=C1C(=O)O[C@@H]2[C@H]1CC[C@H](C)[C@]1(O)CCC(=O)[C@@]21C | -2.7% | 0.6% | 3.5% | -51.7% | . | .
Cc1ccc2sc(NNC(=O)C3COc4ccccc4O3)nc2c1C (centres undefined) | ? | -6.2% | -21.9% | 13.6% | ? | ?
COc1ccc(-c2nnc(SCCC(=O)O)n2-c2ccccc2)cc1 | 0.5% | -2.3% | 2.0% | -2.1% | 7.94µM* | 5.01µM*
CCCC(=O)NC1=C(Cl)C(=O)c2ccccc2C1=O | . | 2.99µM* | 7.94µM* | -96.2% | 7.08µM* | 7.08µM*
